Potency and affinity values are given separately.
test system: Klebsiella pneumoniae; settings: Concentration 32 ug.mL-1;; ASSAY_TEST Inhibition of Bacterial Growth; detection method Absorption (OD600); MEDIA CAMHB; plate type 384well; NBS; CORNING #3640; time 18 hr

SMILES	Inhibition
Cc1ccc(N(Cc2cccc(C)c2)S(=O)(=O)c2cccn3c(C)nnc23)cc1	5.17%
CC(C)Sc1ccc2nn(CC(=O)Nc3ccc(F)cc3Cl)c(=O)n2n1	6.92%
COc1ccc(C(C)NC(=O)CCc2nnc3ccc(-c4ccc(C)c(C)c4)nn23)cc1OC (stereo not given)	11.56%
Cc1ccc(-c2ccc3nn(CC(=O)Nc4ccc(Br)cc4F)c(=O)n3n2)cc1	9.08%
Cc1ccc(NC(=O)Cn2nc3c4cc(-c5ccc(Cl)cc5)nn4ccn3c2=O)cc1F	4.91%
CCOc1ccc(-n2ccn3c(SCC(=O)Nc4ccc(CC)cc4)nnc3c2=O)cc1	16.87%
CCCCOc1ccc(-c2cc3c4nnc(SCC(=O)Nc5cc(C)ccc5C)n4ccn3n2)cc1	-2.43%
Cc1ccc(NC(=O)Cn2nc3c(N4CCCC(C)C4)nccn3c2=O)cc1C (stereo not given)	-5.74%
COc1cccc(Sc2nc3ccccc3n3c(=O)n(CC(=O)N4CCCc5ccccc54)nc23)c1	2.78%
CC(C)Sc1ccc2nn(CC(=O)Nc3ccc(Br)cc3F)c(=O)n2n1	15.2%
CCCCOc1ccc(-c2cc3c4nnc(SCC(=O)Nc5ccc(C)c(F)c5)n4ccn3n2)cc1	6.88%
Cc1oc(-c2ccccc2)nc1CSc1nc2ccccc2n2c(C(C)C)nnc12	2.59%
COc1ccccc1-n1ccn2c(SCC(=O)Nc3ccc(F)cc3F)nnc2c1=O	8.27%
Cc1ccc(-n2ccn3c(=O)n(Cc4ccccc4Cl)nc3c2=O)cc1C	4.31%
Cc1nnc2c(=O)n(CC(=O)Nc3ccc(F)cc3F)c3ccccc3n12	12.43%
O=C(Cn1nc2n(CCc3ccccc3)c(=O)c3ccccc3n2c1=O)Nc1ccc2c(c1)OCO2	5.15%
O=C(CSc1nc2ccccc2n2cnnc12)Nc1cc(C(F)(F)F)ccc1Cl	4.72%
Cc1nnc2c(S(=O)(=O)N(Cc3ccc(F)cc3)c3ccc(F)c(F)c3)cccn12	11.53%
Cc1cccc(Sc2nc3ccccc3n3c(=O)n(CC(=O)Nc4c(C)cc(C)cc4C)nc23)c1	10.9%
COc1ccc(NC(=O)Cn2nc3ccc(-c4ccc(Cl)cc4)nn3c2=O)cc1OC	8.45%

SMILES	Inhibition
COc1ccc(NC(=O)Cn2nc3c(Sc4ccccc4)nccn3c2=O)cc1Cl	-2.59%
COc1ccc(-c2cc3c4nn(CC(=O)Nc5cc(Cl)ccc5C)c(=O)n4ccn3n2)cc1	1.98%
COc1cccc(Cn2nc3ccc(-c4ccccc4)nn3c2=O)c1	7.25%
CC(C)CCn1c(=O)c2sccc2n2c(=O)n(CC(=O)N(C)c3ccccc3)nc12	0.74%
C=Cc1ccc(CN(c2cccc(F)c2)S(=O)(=O)c2ccc3nnc(C)n3c2)cc1	2.09%
CCc1ccccc1Sc1nccn2c(=O)n(CC(=O)NCc3cccs3)nc12	-0.44%
COc1ccccc1-n1ccn2c(SCC(=O)NCc3ccc(Cl)cc3)nnc2c1=O	9.61%
Cc1cc(C)cc(N(Cc2c(F)cccc2Cl)S(=O)(=O)c2cccn3cnnc23)c1	7.41%
CCc1ccc(N(Cc2ccccc2C)S(=O)(=O)c2cccn3c(CC)nnc23)cc1	6.17%
Cc1c(Cl)cccc1-n1ccn2c(=O)n(Cc3ccc(Cl)cc3)nc2c1=O	2.87%
CCCCOc1ccc(-c2cc3c4nnc(SCC(=O)Nc5ccc(Cl)cc5)n4ccn3n2)cc1	11.84%
O=C(Cn1nc2ccc(-c3ccccc3)nn2c1=O)Nc1ccc(Cl)c(C(F)(F)F)c1	4.19%
CCc1ccccc1Sc1nccn2c(=O)n(CC(=O)Nc3ccc(OC)c(Cl)c3)nc12	5.33%
O=C(Cn1nc2c(SC3CCCCC3)nccn2c1=O)N1CCN(c2ccccc2)CC1	7.42%
CCCCn1c(=O)c2sccc2n2c(SCc3cccc(C(F)(F)F)c3)nnc12	-0.52%
Cc1ccc(Oc2nccn3c(=O)n(CC(=O)Nc4ccc(Br)cc4F)nc23)cc1	2.41%
CCc1ccc(N(Cc2cc(F)cc(F)c2)S(=O)(=O)c2cccn3c(C)nnc23)cc1	2.59%
COc1cccc(CNC(=O)Cn2nc3c4cc(-c5cc(C)ccc5C)nn4ccn3c2=O)c1OC	6.77%
CCc1nnc2ccc(S(=O)(=O)N(Cc3cccc(OC)c3)c3ccc(F)cc3)cn12	3.57%
CCc1ccc(N(Cc2cccc(Cl)c2)S(=O)(=O)c2cccn3c(C)nnc23)cc1	7.34%

From ChEMBL document CHEMBL4513146, “CO-ADD screening of Karazin Kharkiv National University (Ukraine) compounds”
